An excerpt weighted towards active compounds, which were near 21% of everything screened.
CHX counter: affects cycloheximide protein synthesis inhibition readout, counter-screen. 12% of 300,000 active. cell reporter, cycloheximide protein synthesis inhibition counterscreen. max response, %; in the data active = max response mostly above about 13%, no sharp cut-off; inactive = mostly below about 14%; also: read at 38.3 µM for the half of the compounds with a filed dose
Shiga inhibitor: Shiga toxin inhibition; Vero cells, Shiga toxin protein synthesis inhibition reporter; inhibition, % at 38.7 µM; 9.2% of 290,000 active; in the data active = inhibition mostly above about 28%, no sharp cut-off; inactive = mostly below about 43%
Pf growth 48h: inhibits P. falciparum growth in the first generation, 48 h; Potency, µM (top dose mostly 28.7 µM), usual class: inhibitors; P. falciparum luciferase growth in erythrocytes, 48 h; 5.9% of 310,000 active; active = well fitted inhibition curve with a large enough effect; inconclusive = small, poorly fitted or top-dose-only effect, or another doubt; inactive = no such curve, though single readings can be large or run the other way
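Growth was read as firefly luciferase luminescence after a 48 h, 37 C, 5% CO2 exposure of compounds to reporter-bearing P. falciparum cultures (0.1% parasitemia, 2% hematocrit final) in Albumax-supplemented RPMI 1640.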
Pf growth 96h: inhibits malaria parasite growth, 96 h; P. falciparum luciferase reporter growth, 96 h; AID 504834; Potency, µM (titrated, usually from 28.7 µM), most hits filed as inhibitors; 6.9% of 320,000 active; active = well fitted inhibition curve with a large enough effect; inconclusive = small, poorly fitted or top-dose-only effect, or another doubt; inactive = no such curve, though single readings can be large or run the other way
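Delayed-death screen, second-generation endpoint: infected erythrocytes, 2% hematocrit, 0.05% parasitemia final; 96 hours at 37 C, 5% CO2; luciferase detection reagent; luminescence decrease equals reduced growth.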
NS1 inh: influenza NS1 inhibition; Potency, µM (top dose mostly 46.1 µM); 0.4% of 270,000 active; AID 2326; also: actives are rising curves; nearly all actives have a fitted effect of over 50% in size
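Compounds were scored for reversing the slow growth caused by influenza A NS1 in S. cerevisiae, measured by optical density at 600 nm. Assay medium contained 2% galactose at pH 6.0; NS1-free yeast of the same strain were the positive control.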
SARS PLpro yeast: SARS-CoV PLP inhibition in yeast; S. cerevisiae expressing SARS-CoV PLpro, growth rescue; 0.19% of 330,000 active; Potency, µM (doses to about 32.9 µM), hits mostly activators; AID 485353; also: nearly all actives have a fitted effect of over 55% in size
Of the large screens only hits and unclear results are named; the others gave an inactive call. Unless noted, calls follow the shape of the full dose curve.

c1ccc(-c2ccc(CNC3CC3)cc2)cc1	CHX counter 23
CC1CCCCN1C(=O)CSc1nc2cc3c(cc2c(=O)n1Cc1ccc2c(c1)OCO2)OCO3 (stereo not given)	Pf growth 48h inconclusive, Pf growth 96h 4.15µM
COc1ccc(NC(=O)CN2CCC(NC(=O)c3ccco3)CC2)c([N+](=O)[O-])c1	Pf growth 48h inconclusive
COc1ccccc1N1CCN(C2CCCN(Cc3cc(F)cc(F)c3)C2)CC1 (stereo not given)	Pf growth 48h inconclusive, Pf growth 96h inconclusive
Cc1ncoc1C(=O)N1CCCC(C(=O)c2cccc(C(F)(F)F)c2)C1 (stereo not given)	Pf growth 96h inconclusive
Cc1cc(C(=O)Nc2ccncc2)c2ccccc2n1	Pf growth 48h inconclusive, Pf growth 96h 13.1µM
COc1cnc(-c2ccccn2)nc1Oc1ccccc1Cl	CHX counter 30, Pf growth 48h 7.4µM, Pf growth 96h 2.6µM
CCCCCc1ccc(-c2ccc(OC)cc2)nc1	Pf growth 96h 10µM
CC(C)(C)c1nnc2sc(SCC(=O)c3cccs3)nn2c1=O	none
CCOC(=O)c1cnc2cc(C)nn2c1-c1ccccc1	none
CC(C)(C)[C@H]1COC(=O)[C@H](NC(=O)OCC2c3ccccc3-c3ccccc32)C/C=C\C[C@@H](CC(=O)N[C@@H](CO)Cc2ccccc2)C(=O)N1	none (no result: CHX counter, Shiga inhibitor, Pf growth 48h, Pf growth 96h, NS1 inh)
CN(C)C1=NC[C@H](Cc2ccccc2)N1CC1CCCCCC1	Pf growth 48h 12µM, Pf growth 96h inconclusive (no result: CHX counter, Shiga inhibitor, NS1 inh)
CN(C)CCNCc1ccc(OC2CCCC2)cc1	Pf growth 96h 9.3µM (no result: Pf growth 48h)
O=C(NCc1ccccc1)c1noc2c1CCCCC2	CHX counter 46, Shiga inhibitor 84, Pf growth 96h 9.3µM
COc1ccc(/C(C)=N/NC(=O)c2cc(-c3cccnc3)nc3ccccc23)cc1	none
C=CCOC(=O)C1=C(C)NC(C)=C(C(=O)OCC=C)C1c1ccco1	Pf growth 48h inconclusive, Pf growth 96h inconclusive
CCCOc1ncnc2c1sc1nc3c(cc12)COC(C)(C)C3	none
O=C(CCN1CCN(c2ccc(Cl)cc2)CC1)Nc1ccccc1F	Pf growth 96h 2.9µM
COCCCN1C(=O)N(c2ccc(F)cc2)C(=O)C1CC(=O)Nc1ccc(OC)cc1 (stereo not given)	none
O=C(CN(Cc1ccco1)C(=O)CNS(=O)(=O)c1ccc(Cl)cc1)NCc1ccco1	Pf growth 96h inconclusive
Cc1cc(C)cc(NC(=O)C(Sc2ncnc3ccccc23)c2ccccc2)c1 (stereo not given)	Pf growth 48h 12µM, Pf growth 96h 3.3µM, NS1 inh inconclusive
CCn1cnc2c1c(=O)n(CC(=O)Nc1ccc(C(N)=O)cc1)c(=O)n2Cc1ccccc1	Pf growth 48h inconclusive, Pf growth 96h 13µM
O=C(CCSc1nnc(-c2ccncc2)o1)Nc1ccccc1	none
Cc1cccn2c(=O)c(/C=C(\C#N)C(=O)NCc3ccco3)c(N3CCCCCC3)nc12	Pf growth 48h inconclusive, Pf growth 96h inconclusive
Brc1cc2c(cc1Br)OCCOCCOCCO2	none
CCOc1ccccc1C(C(=O)NC1CCCC1)N(Cc1ccco1)C(=O)CNC(=O)c1ccco1 (stereo not given)	CHX counter 12.4, Pf growth 48h 8.28µM, Pf growth 96h inconclusive
Cc1ccc(C(c2nnnn2CS(=O)(=O)c2ccc(C)cc2)N2CCN(c3ncccn3)CC2)cc1 (stereo not given)	Pf growth 48h 4.1µM, Pf growth 96h inconclusive
O=C(NC12CC3CC(CC(C3)C1)C2)N1CCN(c2ccccn2)CC1	Pf growth 48h 11.7µM
NNC(=O)CNS(=O)(=O)c1ccc([N+](=O)[O-])cc1	none
O=C(Nc1sc2c(c1C(=O)O)CCC2)c1cccs1	CHX counter 48, Shiga inhibitor 115
COc1ccc(C(C(=O)NC2CCCC2)N(C(=O)c2ccco2)c2cc3c(cc2C(C)=O)OCO3)cc1OC (stereo not given)	Pf growth 48h inconclusive
COc1ccc(S(=O)(=O)N2CCc3ccccc32)cc1C(=O)NCC(c1ccco1)N1CCCC1 (stereo not given)	none (no result: CHX counter, Shiga inhibitor, Pf growth 48h, Pf growth 96h, NS1 inh)
CCOC(=O)c1c(NC(=O)C2c3ccccc3Oc3ccccc32)sc(C(=O)N(CC)CC)c1C	Pf growth 48h 1.5µM, Pf growth 96h 0.93µM
C/C(=N\NC(=O)c1ccccc1F)c1ccc(C#N)cc1	CHX counter 38, Shiga inhibitor 129
CCOc1ccc(S(=O)(=O)NCc2ccc3c(c2)OCO3)cc1NC(C)=O	none
Cc1ccc(F)cc1NC(=O)CSc1nnc(CNC(=O)c2ccco2)n1C	none (no result: CHX counter, Shiga inhibitor, NS1 inh)
Cc1cc(C2=NNC(=Nc3ccccc3)SC2)c(C)n1C	CHX counter 35, Shiga inhibitor 69
CCOC(=O)c1ccc(COC(=O)c2nonc2N)cc1	CHX counter 21.6, Pf growth 96h inconclusive
CCCc1ccc(S(=O)(=O)N/N=C\c2ccc3c(c2)OCO3)cc1	Pf growth 96h inconclusive
CCNc1nc(NCC)nc(-n2nc(C)cc2C)n1	Pf growth 48h 4.1µM, Pf growth 96h 2.1µM
CCOC(=O)CSc1nc(NCc2ccco2)c2ccccc2n1	none
COc1ccc(-c2c3c(nc4sc(C(=O)Nc5cc(C)on5)c(N)c24)CCC3)cc1	Pf growth 48h 4.1µM
C1CC1Cc1noc(CN2CCN(C3C4CC5CC(C4)CC3C5)CC2)n1 (stereo not given)	Pf growth 96h 13µM
Cc1cc(C)c(S(=O)(=O)N2CCOC2CNC(=O)C(=O)NCc2ccncc2)c(C)c1 (stereo not given)	none
CC(C)C[C@H](NC(=O)c1nc[nH]c1C(=O)NCC(=O)OCc1ccccc1)C(=O)OCc1ccccc1	Pf growth 48h 4.65µM, Pf growth 96h inconclusive, NS1 inh inconclusive
N#C/C(=C\c1c(N2CCCCCC2)nc2ccccn2c1=O)C(=O)NCc1ccco1	CHX counter 38, Pf growth 48h inconclusive, Pf growth 96h inconclusive
O=C(c1cc(COc2ccc(F)cc2Cl)on1)N(CCO)Cc1cccs1	CHX counter 20
COC(=O)[C@@]1(C)[C@H]2C(=O)N(Cc3ccccc3)C(=O)[C@H]2[C@H]2CN(C)C(=NC3CCCCC3)N21	none (no result: CHX counter, Shiga inhibitor, Pf growth 48h, Pf growth 96h, NS1 inh)
CCOC(=O)CN1C(=O)COc2ccc(C(C)(C)C)cc21	Pf growth 96h 0.47µM
COc1ccc(NC(=S)Nn2cnnc2)c(OC)c1	Pf growth 96h inconclusive
COc1ccc(OC)c(NC(=O)c2nnn(CC(=O)Nc3ccc4c(c3)OCO4)c2N)c1	none
CCOc1ccccc1NC(=O)CN(C)S(=O)(=O)c1cnc[nH]1	none (no result: NS1 inh)
CN1C(=O)N(CC(=O)N2CCN(S(=O)(=O)c3ccc(Cl)s3)CC2)C(=O)C12CCCCC2	Pf growth 48h inconclusive, Pf growth 96h inconclusive (no result: CHX counter, Shiga inhibitor, NS1 inh)
COc1cc(/C=C/C(=O)Nc2cc(C(F)(F)F)ccc2Cl)cc(OC)c1OC	Pf growth 48h 10µM, Pf growth 96h 2.6µM
CCN1C(=NCc2cc(OC)c(OC)c(OC)c2)N[C@@H](c2cccc(C(F)(F)F)c2)C(C(=O)OC)=C1C	Pf growth 48h inconclusive, Pf growth 96h 2.6µM
O=[N+]([O-])c1ccc(S(=O)(=O)N/N=C/c2ccc3c(c2)OCO3)cc1	CHX counter 31, Shiga inhibitor 50
C=CCn1c(C)cc(C(=O)COc2ccc(S(=O)(=O)N3CCCC3)cc2[N+](=O)[O-])c1C	CHX counter 13.2, Pf growth 48h inconclusive, Pf growth 96h inconclusive, NS1 inh inconclusive
CCN(Cc1ccccc1)C(=O)C(=O)c1cn(CC(=O)N2CCCC2)c2ccccc12	Pf growth 96h inconclusive
Cc1cccc(CSc2ccc(S(=O)(=O)N3CCCC3)cn2)c1	Pf growth 48h inconclusive, Pf growth 96h 6.6µM (no result: CHX counter, Shiga inhibitor, NS1 inh)
COc1cc(C(c2nnnn2C2CCCC2)N2CCN(C(=O)c3ccco3)CC2)cc(OC)c1OC (stereo not given)	none
CC(C)C(=O)Nc1ccc(C(=O)CSc2nnc(C3CC3)n2C2CC2)cc1	Pf growth 48h inconclusive (no result: CHX counter, Shiga inhibitor, NS1 inh)

Bioassay records: PubChem BioAssay, National Center for Advancing Translational Sciences (NCATS)
